WRN inhibitor – inhibitors of human WRN helicase | Potency, µM (series often up to 114 µM), hits mostly inhibitors | 360,000 compounds, 0.46% hits | WRN helicase unwinding, fluorescent forked duplex, kinetic | Q14191; note: nearly all actives have a fitted effect of over 55% in size
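Screening of the MLSMR collection measured strand separation of a quenched forked DNA duplex (100 nM) by 20 nM WRN with 2 mM ATP, all final. Compounds were preincubated with enzyme 15 min at room temperature.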
PI5P4Ka inh – inhibitors of human PI5P4K alpha; P48426; PI5P4Kalpha enzyme, ADP-Glo luminescence, 60 min; active compounds read low; max response, %; 330,000 compounds, 1.2% hits; active = max response of -50% or lower; inconclusive = between -30% and -50%; inactive = -30% or higher; note: value at the top dose of about 77 µM
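Controls without substrate or without enzyme flank wells where PI5P4Kalpha converts substrate using 5 microM ATP (final). Incubation lasts 60 minutes at room temperature; ADP formed is read by ADP-Glo luminescence.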
Pol kappa inh – blocks human DNA polymerase kappa activity. Q9UBT6. purified Pol kappa, fluorescent DNA synthesis assay, 10 min. Potency, µM (series often up to 107 µM), hits mostly inhibitors. 400,000 compounds, 0.53% hits. AID 588579
Target sequence (Q9UBT6 whole entry, looked up): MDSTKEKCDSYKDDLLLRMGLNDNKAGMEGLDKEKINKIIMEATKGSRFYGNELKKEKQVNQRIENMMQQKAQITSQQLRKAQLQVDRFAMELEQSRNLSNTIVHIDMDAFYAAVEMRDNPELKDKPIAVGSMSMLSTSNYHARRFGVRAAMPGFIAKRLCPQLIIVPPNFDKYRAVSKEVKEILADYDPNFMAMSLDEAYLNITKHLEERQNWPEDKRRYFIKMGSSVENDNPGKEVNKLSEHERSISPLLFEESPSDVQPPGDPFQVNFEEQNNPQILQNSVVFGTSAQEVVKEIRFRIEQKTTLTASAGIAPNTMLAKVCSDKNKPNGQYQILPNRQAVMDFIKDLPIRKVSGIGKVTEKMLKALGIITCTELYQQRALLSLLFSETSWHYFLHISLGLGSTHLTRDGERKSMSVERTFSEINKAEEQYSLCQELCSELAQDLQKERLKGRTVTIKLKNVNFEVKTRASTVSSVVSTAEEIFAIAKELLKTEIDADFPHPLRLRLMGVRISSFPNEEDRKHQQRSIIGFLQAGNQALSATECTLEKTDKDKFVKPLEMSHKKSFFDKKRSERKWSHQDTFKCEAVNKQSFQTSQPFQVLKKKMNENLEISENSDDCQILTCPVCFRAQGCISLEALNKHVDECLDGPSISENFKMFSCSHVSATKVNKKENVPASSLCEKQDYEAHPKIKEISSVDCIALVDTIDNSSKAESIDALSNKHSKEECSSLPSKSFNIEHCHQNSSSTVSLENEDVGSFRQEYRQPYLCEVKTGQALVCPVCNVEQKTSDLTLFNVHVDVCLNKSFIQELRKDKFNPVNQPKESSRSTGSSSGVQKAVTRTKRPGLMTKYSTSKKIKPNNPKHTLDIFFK
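Here, compound and 10 nM enzyme are combined for 15 min at room temperature; adding 50 nM substrate (final) starts DNA synthesis, tracked by fluorescence at 0 and 10 min against buffer-only wells.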
Pol eta inh – DNA polymerase eta (human) inhibition; recombinant Pol eta, fluorescent DNA replication assay; Potency, µM (series often up to 114 µM), hits mostly inhibitors; 390,000 compounds, 1.2% hits
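Fluorescent replication assay: 50 nM final substrate added after a 15 min room-temperature compound preincubation with 10 nM enzyme. Signal taken at 0 min and again at 10 min.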
Pol iota inh – DNA polymerase iota (human) inhibition; Pol iota fluorescent replication assay, 10 min; Potency, µM (doses to about 115 µM), hits mostly inhibitors; 390,000 compounds, 1% hits; AID 588590
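Pol iota at 10 nM preincubated 15 min with compounds at room temperature; reaction started with fluorescent substrate, 50 nM final. Fluorescence read kinetically at 0 and 10 min; buffer-only wells as negative control.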
Pol beta inh – blocks human DNA polymerase beta activity. 340,000 compounds, 1.3% hits. Pol beta primer extension/strand displacement, fluorescence kinetic. P06746. Potency, µM (doses to about 114 µM), usual class: inhibitors. AID 485314
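Kinetic readout of DNA synthesis with strand displacement by Pol beta. Compound and 10 nM enzyme sit 15 min at room temperature; 50 nM substrate starts the reaction, read immediately and at 10 min.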
Of the large screens only hits and unclear results are named; the others gave an inactive call. The list is not random: actives were taken first. Their share in the collection is about 2.8%. Unless noted, calls come from the whole dose curve; as a rule, active = well fitted curve in the direction sought with a large enough effect; inconclusive = small, poorly fitted or top-dose-only effect, or another doubt; inactive = no such curve, though single readings can be large; an effect the other way counts as inactive or inconclusive.

NS(=O)(=O)c1ccc(CCNC(=O)c2cc3ccccc3s2)cc1	Pol kappa inh inconclusive, Pol eta inh 28.2µM, Pol iota inh 22.4µM, Pol beta inh 44.7µM
CC(C)S(=O)(=O)C1=NSC2=NC(=O)/C(=C\c3ccc(-c4ccccc4)o3)C(=N)N21	WRN inhibitor inconclusive, PI5P4Ka inh -101.9, Pol kappa inh inconclusive, Pol eta inh 17.8µM, Pol beta inh 79.4µM
CCc1ccc([C@@H]2CC=C(C(=O)O)[C@H](c3ccc(C(C)(C)C)cc3)N2S(=O)(=O)c2ccc(C)cc2)cc1	WRN inhibitor inconclusive, PI5P4Ka inh inconclusive, Pol eta inh 31.6µM (no result: Pol beta inh)
OC[C@H]1O[C@@H](n2cnc3c(Nc4ccccc4)ncnc32)[C@H](O)[C@H]1O	none (no result: WRN inhibitor, PI5P4Ka inh, Pol kappa inh)
CNc1cc(C)c(C#N)c2nc3ccccc3n12	none
COc1cc(/C=N/NC(=O)c2sc(N)c(C#N)c2C)cc(Br)c1O	PI5P4Ka inh -73, Pol eta inh inconclusive, Pol iota inh inconclusive
COc1ccc(CCN(C(=O)/C=C/C(=O)O)C2CC(=O)N(c3ccccc3)C2=O)cc1 (stereo not drawn)	none
Cc1coc2c(C)c3oc(=O)c(CCC(=O)NCCN4CCOCC4)c(C)c3cc12	none
Cc1cccc(NC(=O)CN2C(=O)N/C(=C/c3ccc(-c4cccc(C(=O)O)c4C)o3)C2=O)c1	Pol eta inh 79µM, Pol beta inh inconclusive
O=C1/C(=C/c2ccc(O)c(O)c2)SC(=S)N1Nc1ccccc1	WRN inhibitor inconclusive, PI5P4Ka inh -60.7, Pol eta inh 7.94µM, Pol iota inh 14.1µM
COc1cc2c(NC3CCN(C)CC3)nc(N3CCCN(C)CC3)nc2cc1OCCCCN	Pol kappa inh 79.4µM, Pol iota inh 20µM (no result: WRN inhibitor, PI5P4Ka inh, Pol eta inh, Pol beta inh)
CCOC(=O)C1=C(C)NC(=O)NC1c1ccco1 (stereo not drawn)	Pol kappa inh inconclusive, Pol eta inh 79µM, Pol iota inh 45µM, Pol beta inh 35µM (no result: PI5P4Ka inh)
Cc1cc([N+](=O)[O-])nn1CC(=O)Nc1cccc2nonc12	PI5P4Ka inh -73, Pol eta inh inconclusive, Pol beta inh inconclusive
CC(C)N1CCN(Cc2cccc(-c3ccco3)c2)CC1CCO (stereo not drawn)	Pol beta inh 10µM
Cc1ccccc1NC(=O)c1c(C)oc2ccc(O)c(CN3CCOCC3)c12	Pol beta inh inconclusive (no result: WRN inhibitor, PI5P4Ka inh)
Cc1ncc(CO)c(/C=N/NC(=O)c2ccc(Br)cc2)c1O	none (no result: WRN inhibitor, PI5P4Ka inh, Pol kappa inh, Pol eta inh, Pol iota inh)
O=c1c2ccccc2oc2ccc(-c3ccc4cc[nH]c4c3)cc12	none (no result: Pol beta inh)
Cc1cc(C)c(NC(=O)CS(=O)CC(=O)NCCN2CCCCCC2)c(C)c1 (stereo not drawn)	none
O=C(COC(=O)c1cn(-c2ccccc2)nc1-c1ccccc1)Nc1ncc(Cl)cc1Cl	WRN inhibitor inconclusive, Pol kappa inh inconclusive, Pol eta inh 35.5µM, Pol iota inh inconclusive, Pol beta inh inconclusive
CCN(CC)CCCNC(=O)c1cn(CC)c2ccc(S(=O)(=O)N3CCC(C)CC3)cc2c1=O	none (no result: WRN inhibitor, PI5P4Ka inh)
CC1CC1C(=O)OCC(=O)Nc1ccc2[nH]c(=O)[nH]c2c1 (stereo not drawn)	Pol eta inh 50.1µM, Pol iota inh 39.8µM, Pol beta inh 25.1µM
CC1CCN(C(=O)COC(=O)/C=C/c2ccc(Br)o2)CC1	Pol kappa inh inconclusive, Pol iota inh 17.8µM (no result: Pol beta inh)
O=C(CSc1nnc(-c2ccncc2)n1-c1ccccc1Cl)Nc1ccc(C(=O)O)cc1	PI5P4Ka inh -65.0
CCOC(=O)CN1C(=O)S/C(=C/c2ccc(N3CCCCC3)o2)C1=O	none
COc1ccc(C(=O)C=Cc2ccc(OCc3ccccc3)c(OC)c2)cc1OC	none (no result: Pol kappa inh, Pol iota inh, Pol beta inh)
COc1ccc(-c2nc(-c3cccs3)c(-c3cccs3)[nH]2)cc1OC	Pol beta inh 89µM
CC(=O)Nc1ccc(OCC(O)CN2CCN(c3ccc(C)c(Cl)c3)CC2)cc1 (stereo not drawn)	Pol iota inh 89µM (no result: PI5P4Ka inh)
O=c1c(-c2ccc(O)cc2)coc2c(C3OC(CO)C(O)C(O)C3O)c(O)ccc12 (stereo not drawn)	none (no result: WRN inhibitor, PI5P4Ka inh, Pol eta inh, Pol iota inh, Pol beta inh)
Cc1ccc(S(=O)(=O)N(CC(O)Cn2c3ccccc3c3ccccc32)c2cccc(C(=O)N(C)C)c2)cc1 (stereo not drawn)	Pol kappa inh 79µM, Pol iota inh 89µM (no result: WRN inhibitor, PI5P4Ka inh)
Cc1ccc(Cl)cc1NC1=C/C(=N\S(=O)(=O)c2cccs2)c2ccccc2C1=O	PI5P4Ka inh inconclusive, Pol eta inh inconclusive, Pol iota inh 3.98µM
O=C(COc1ccccc1[N+](=O)[O-])Nc1cccc(S(=O)(=O)NC2=NCCCCC2)c1	Pol eta inh 20µM, Pol iota inh 79µM (no result: Pol beta inh)
O=C(NCC1CCN(Cc2cccc(F)c2)CC1)c1cc2ccc3cccnc3c2[nH]1	none (no result: WRN inhibitor, PI5P4Ka inh)

Bioassay records as filed in PubChem BioAssay.
